In PubChem BioAssay:
Active and inactive are the calls of the source. Unless noted, how the calls were made is not given here.

Key:
[1] = anti-His antibody binders, primary screen, artefact control for SMM control protein annotation, biochemical, small-molecule microarray, 635 nm fluorescence (AID 1128); settings: anti-His Alexa647 antibody binding, higher = more signal;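 further: score merges feature fluorescence with signal-to-noise for each printed compound spot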
[2] = system: Human papillomavirus type 1a E7 protein (residues 1-88); assay: HPV1a E7 small-molecule binders, primary screen, biochemical, small-molecule microarray, residues 1-88, 635 nm (AID 1129); settings: small-molecule microarray binding, fluorescence 635 nm; higher = more signal
[3] = target: Focal adhesion kinase 1 (Homo sapiens) (UniProt Q05397); assay: small-molecule microarray binders of FAK, primary screen, biochemical, 635/667 nm fluorescence, BSA, DTT (AID 1130); settings: PTK2 binding, 635 nm fluorescence, higher = more signal;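 further: composite of spot emission at 667 nm and signal to noise over triplicate slides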
Chain of Focal adhesion kinase 1 (Homo sapiens) (Q05397 whole entry, looked up): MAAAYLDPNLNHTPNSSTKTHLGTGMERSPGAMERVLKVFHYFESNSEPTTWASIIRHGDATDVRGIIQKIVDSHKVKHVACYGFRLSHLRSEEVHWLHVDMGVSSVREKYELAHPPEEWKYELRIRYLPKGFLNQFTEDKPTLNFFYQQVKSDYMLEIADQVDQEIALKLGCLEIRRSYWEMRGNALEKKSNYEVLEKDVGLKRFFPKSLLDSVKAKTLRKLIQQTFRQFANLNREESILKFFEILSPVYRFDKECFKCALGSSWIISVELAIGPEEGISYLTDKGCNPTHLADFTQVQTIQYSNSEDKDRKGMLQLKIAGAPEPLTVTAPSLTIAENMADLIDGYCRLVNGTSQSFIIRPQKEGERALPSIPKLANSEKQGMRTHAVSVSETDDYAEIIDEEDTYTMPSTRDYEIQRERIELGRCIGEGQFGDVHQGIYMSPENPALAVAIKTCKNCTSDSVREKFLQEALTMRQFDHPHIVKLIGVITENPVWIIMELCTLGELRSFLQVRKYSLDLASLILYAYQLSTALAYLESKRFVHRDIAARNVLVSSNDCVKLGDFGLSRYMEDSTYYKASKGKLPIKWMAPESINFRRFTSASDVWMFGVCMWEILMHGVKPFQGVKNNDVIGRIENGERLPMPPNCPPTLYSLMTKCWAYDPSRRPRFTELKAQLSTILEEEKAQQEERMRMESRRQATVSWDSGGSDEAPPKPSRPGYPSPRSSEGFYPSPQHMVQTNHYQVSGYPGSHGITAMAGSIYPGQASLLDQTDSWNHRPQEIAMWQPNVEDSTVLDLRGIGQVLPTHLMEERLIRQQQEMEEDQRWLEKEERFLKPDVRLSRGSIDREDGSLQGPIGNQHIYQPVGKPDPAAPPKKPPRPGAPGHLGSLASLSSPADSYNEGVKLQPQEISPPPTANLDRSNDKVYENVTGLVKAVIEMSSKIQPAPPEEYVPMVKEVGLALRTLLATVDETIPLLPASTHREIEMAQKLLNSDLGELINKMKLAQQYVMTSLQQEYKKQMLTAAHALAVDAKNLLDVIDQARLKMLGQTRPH

[4] = system: Fibrinogen (Alexa647-labelled); assay: fibrinogen binders on compound microarrays, profiling panel, artefact control for SMM control-protein annotation, biochemical, small-molecule microarray, 635/667 nm fluorescence (AID 1131); settings: fibrinogen-A647 binding fluorescence, higher = more signal;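 further: z-score merges 667 nm fluorescence with per-spot signal-to-noise over triplicate slides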
[5] = target: Follistatin (Homo sapiens) (UniProt P19883); assay: follistatin binders on small-molecule microarrays, primary screen, biochemical, small-molecule microarray, 635/667 nm fluorescence (AID 1132); settings: FST binding, 635 nm fluorescence, higher = more signal
Chain of Follistatin (Homo sapiens) (P19883 whole entry, looked up): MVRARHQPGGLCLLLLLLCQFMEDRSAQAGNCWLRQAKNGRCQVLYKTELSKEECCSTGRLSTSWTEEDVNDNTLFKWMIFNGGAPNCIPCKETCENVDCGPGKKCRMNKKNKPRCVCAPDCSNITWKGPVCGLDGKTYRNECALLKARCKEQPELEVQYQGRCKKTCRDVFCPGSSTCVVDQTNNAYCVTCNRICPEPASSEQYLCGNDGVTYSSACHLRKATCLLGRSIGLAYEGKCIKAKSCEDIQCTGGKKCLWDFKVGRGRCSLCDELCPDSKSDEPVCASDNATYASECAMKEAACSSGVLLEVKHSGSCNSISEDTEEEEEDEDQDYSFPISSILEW

[6] = target: Fibroblast growth factor 2 (Homo sapiens) (UniProt P09038); assay: FGF2 binders on small-molecule microarrays, primary screen, biochemical, small-molecule microarray, 635/667 nm fluorescence (AID 1133); settings: small-molecule microarray binding, FGF2, fluorescence 635/667; higher = more signal
Chain of Fibroblast growth factor 2 (Homo sapiens) (P09038 whole entry, looked up): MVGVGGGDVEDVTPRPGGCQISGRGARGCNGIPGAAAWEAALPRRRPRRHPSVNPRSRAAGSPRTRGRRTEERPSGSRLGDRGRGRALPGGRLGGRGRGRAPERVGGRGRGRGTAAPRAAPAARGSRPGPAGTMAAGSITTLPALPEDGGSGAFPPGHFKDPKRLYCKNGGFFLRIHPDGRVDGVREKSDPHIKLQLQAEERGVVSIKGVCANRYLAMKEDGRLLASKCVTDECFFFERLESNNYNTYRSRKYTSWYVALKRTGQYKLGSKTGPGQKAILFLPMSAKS

[7] = mitochondrial membrane potential change in A549 cells, profiling panel, cell-based, JC-1 fluorescence, basal, 24 h, 100 nL (AID 1138); settings: higher = more signal;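 further: A549 lung adenocarcinoma cells under basal conditions with no added stimulus; test concentration not given here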
Lefty1 = Lefty1 binders on small-molecule microarrays, primary screen, biochemical, small-molecule microarray, 635/667 nm fluorescence (AID 1139); settings: small-molecule microarray binding, fluorescence 635/667; higher = more signal
[8] = system: wheat germ agglutinin (Triticum aestivum), Alexa647-labelled; assay: wheat germ agglutinin binders on compound microarrays, profiling panel, artefact control for SMM control-protein annotation, biochemical, small-molecule microarray, 635/667 nm fluorescence (AID 1140); settings: WGA-A647 binding, 635 nm fluorescence, higher = more signal;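 further: score merges 667 nm feature emission with signal to noise over triplicate slides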
[9] = target: Luciferin 4-monooxygenase (Photinus pyralis) (UniProt P08659); assay: firefly luciferase enzyme inhibitors, primary screen, biochemical, luminescence, purified enzyme, 2006 set (AID 1141); settings: SteadyGlo luminescence, 30 min, higher = more signal, called active from +8 up or from −8 down;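 further: cell-free assay with purified firefly luciferase at 100 ng per well in PBS; test concentration not given here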
Chain of Luciferin 4-monooxygenase (Photinus pyralis) (P08659 whole entry, looked up): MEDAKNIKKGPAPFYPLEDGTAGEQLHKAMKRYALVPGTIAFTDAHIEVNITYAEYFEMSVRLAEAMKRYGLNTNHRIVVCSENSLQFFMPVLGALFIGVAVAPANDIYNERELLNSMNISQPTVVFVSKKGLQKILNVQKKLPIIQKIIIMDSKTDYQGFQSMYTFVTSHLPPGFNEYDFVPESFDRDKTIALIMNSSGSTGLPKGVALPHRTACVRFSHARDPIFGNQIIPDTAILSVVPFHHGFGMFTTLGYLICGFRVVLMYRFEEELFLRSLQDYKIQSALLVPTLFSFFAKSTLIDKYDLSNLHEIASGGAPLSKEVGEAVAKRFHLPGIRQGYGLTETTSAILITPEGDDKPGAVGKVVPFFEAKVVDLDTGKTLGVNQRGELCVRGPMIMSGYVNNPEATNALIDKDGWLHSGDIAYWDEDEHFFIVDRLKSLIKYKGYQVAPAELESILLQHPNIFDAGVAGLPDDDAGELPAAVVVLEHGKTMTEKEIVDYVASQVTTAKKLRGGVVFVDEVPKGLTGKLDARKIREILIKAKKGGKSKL

[10] = system: Wnt5a (protein binding on small-molecule microarray); assay: Wnt5a binders on small-molecule microarray, primary screen, biophysical, 635/667 nm fluorescence (AID 1142); settings: 635 nm fluorescence, higher = more signal;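 further: fluorescence read at 667 nm with signal to noise per printed feature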
[11] = cell viability in Huh7 cells, primary screen, cytotoxicity control for HCV replication inhibitor project, CellTiter-Glo luminescence, basal, 48 h (AID 1143); settings: Huh7 HCV replicon, higher = more signal, called active from +8 up or from −8 down;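 further: Huh7 hepatoma cells carrying a hepatitis C replication reporter with no stimulus; test concentration not given here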
[12] = P. aeruginosa biofilm formation inhibitors, primary screen, PAO1 strain, BacTiter-Glo luminescence, LB-PBS (AID 1144); settings: 12 h, higher = more signal
[13] = CREB reporter modulators without forskolin, primary screen, cell-based, PC12, CRE-LacZ reporter, unstimulated (AID 1145); settings: no forskolin, luminescence, 4.5 h, higher = more signal, called active from +8 up or from −8 down
[14] = CREB reporter modulators under forskolin, primary screen, cell-based, PC12, CRE-LacZ reporter, forskolin-stimulated (AID 1146); settings: luminescence, 4.5 h, higher = more signal, called active from +8 up or from −8 down;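 further: PC12 cells with 6xCRE LacZ reporter stimulated by forskolin 10 µM; beta-galactosidase reporter signal reflecting CREB driven transcription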
[15] = target: Streptavidin (Streptomyces avidinii) (UniProt P22629); assay: streptavidin binders on small-molecule microarray, primary screen, artefact control for SMM compound annotation, biophysical, 635/667 nm fluorescence (AID 1147); settings: streptavidin binding, higher = more signal;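 further: signal reflects streptavidin binding to arrayed compounds as a control protein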
Chain of Streptavidin (Streptomyces avidinii) (P22629 whole entry, looked up): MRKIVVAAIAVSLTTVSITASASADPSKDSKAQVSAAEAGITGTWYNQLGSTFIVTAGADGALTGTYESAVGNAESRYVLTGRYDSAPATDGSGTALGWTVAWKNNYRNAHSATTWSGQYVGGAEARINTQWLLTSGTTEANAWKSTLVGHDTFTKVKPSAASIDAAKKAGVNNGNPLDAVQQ

[16] = small-molecule binders of probe aInhba, primary screen, biochemical, small-molecule microarray, 635/667 nm fluorescence (AID 1148); settings: higher = more signal;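 further: score merges 667nm spot fluorescence with signal-to-noise for antibody binding to printed compounds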
Torsin-1A (Homo sapiens) [17] = target: Torsin-1A (Homo sapiens) (UniProt O14656); assay: torsin A binders from cell lysate, primary screen, small-molecule microarray, wild-type, 635/667 nm (AID 1149); settings: COS7 hTOR1A-WT lysate, 635 nm fluorescence, higher = more signal
Chain of Torsin-1A (Homo sapiens) (O14656 whole entry, looked up): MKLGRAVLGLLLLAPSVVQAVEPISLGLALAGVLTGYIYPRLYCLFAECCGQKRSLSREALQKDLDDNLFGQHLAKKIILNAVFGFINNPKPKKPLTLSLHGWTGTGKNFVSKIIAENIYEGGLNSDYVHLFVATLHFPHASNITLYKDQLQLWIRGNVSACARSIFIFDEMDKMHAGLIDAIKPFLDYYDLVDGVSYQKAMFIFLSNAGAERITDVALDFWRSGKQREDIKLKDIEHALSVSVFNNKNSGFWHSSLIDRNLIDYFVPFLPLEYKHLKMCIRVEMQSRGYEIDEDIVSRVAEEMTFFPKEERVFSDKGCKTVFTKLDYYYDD

Torsin-1A (Homo sapiens) [18] = target: Torsin-1A (Homo sapiens) (UniProt O14656); assay: small-molecule binders of mutant TOR1A in lysate, primary screen, cell lysate, small-molecule microarray, COS7 lysate, 635/667 nm fluorescence (AID 1150); settings: COS7 hTOR1A mutant lysate, 635 nm fluorescence, higher = more signal;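 further: score pools 667 nm emission and signal to noise measuring lysate protein binding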
[19] = system: Sonic hedgehog protein (Shh); assay: small-molecule binders of Shh protein, primary screen, biochemical, small-molecule microarray, 635/667 nm fluorescence (AID 1151); settings: small-molecule microarray binding, 635 nm fluorescence; higher = more signal;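 further: Shh protein binding to compounds spotted on small-molecule microarray slides; score combines spot fluorescence intensity with signal-to-noise across triplicate slides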

Compound | composite z-score [1] | composite z-score [2] | composite z-score [3] | composite z-score [4] | composite z-score [5] | composite z-score [6] | z-score [7] | composite z-score (Lefty1) | composite z-score [8] | z-score [9] | composite z-score [10] | z-score [11] | z-score [12] | z-score [13] | z-score [14] | composite z-score [15] | composite z-score [16] | composite z-score (Torsin-1A (Homo sapiens) [17]) | composite z-score (Torsin-1A (Homo sapiens) [18]) | composite z-score [19]
COc1cc(OC)c(C(O)C2C=CC3C(=O)NC(=O)C3N2Nc2ccc(Cl)cc2Cl)cc1Br (stereo not given) | 1.29 | 1.22 | 0.859 | 0.786 | 0.677 | 0.518 | -0.824 | 0.0498 | 1.07 | 0.719 (inactive) | 0.153 | -2.57 (inactive) | -0.835 (inactive) | 0.433 (inactive) | -0.919 (inactive) | 1.64 | 0.0111 | -0.241 | 0.414 | -0.366
C=CCN1C(=O)[C@]2(O[C@H](CCO)[C@@H]([Si](C)(C)c3ccc(OC)cc3)[C@@H]2C)c2cc(N3CCCCC3=O)ccc21 | 1.74 | 1.2 | 0.162 | 0.799 | 1.32 | 0.361 | 0.517 | 1.52 | 0.679 | -0.117 (inactive) | 0.193 | -5.37 (inactive) | 0.597 (inactive) | 3.85 (inactive) | 0.22 (inactive) | 0.802 | 0.103 | 1.1 | 0.364 | 2.24
CN1C(=O)C2C=CC(C(O)C3CC=CCC3)N(NC(=O)OC(C)(C)C)C2C1=O (stereo not given) | 0.561 | 0.889 | 0.465 | -0.0919 | 1.25 | 0.124 | -0.0347 | 0.717 | 1.32 | -0.71 (inactive) | 0.154 | 0.248 (inactive) | 0.0321 (inactive) | 0.626 (inactive) | 0.257 (inactive) | 1.15 | 0.0301 | 0.665 | 1.12 | 0.737
COCCOC(=O)N1C(=O)[C@@]2(c3cc(C#CC4(O)CCCCCC4)ccc31)[C@H](c1ccc(O)cc1)N1[C@H](c3ccccc3)[C@H](c3ccccc3)OC(=O)[C@H]1[C@@H]2C(=O)Nc1nc2ccccc2s1 | 0.84 | 1.19 | 0.482 | 0.97 | 1.18 | 1.05 | -1.85 | 0.562 | 0.227 | -0.715 (inactive) | 0.513 | -0.073 (inactive) | 0.505 (inactive) | 1.42 (inactive) | 4.93 (inactive) | 1.19 | 0.741 | 0.549 | 0.821 | 1.35
O=C1OCCC=C[C@H]2OC34C=CCN(CCN5CCOCC5)C(=O)[C@H]3N(CCCCCCO)C(=O)[C@@H]4C12 (stereo not given in full) | 0.626 | -0.525 | 0.604 | -1 | -0.061 | -0.486 | 0.884 | 0.0839 | -0.255 | -0.892 (inactive) | -0.0312 | 0.18 (inactive) | -0.134 (inactive) | 1.55 (inactive) | 0.0231 (inactive) | -0.393 | -0.179 | 0.811 | -0.839 | 0.65
O=C1OCC=C[C@H]2OC34C=CCN(c5ccc6ccccc6c5)C(=O)[C@H]3N(CCCCCCO)C(=O)[C@@H]4[C@@H]12 (stereo not given in full) | 2.67 | -0.593 | 0.806 | -0.9 | -1.18 | -0.595 | 1.16 | -0.732 | -0.434 | -0.875 (inactive) | -0.565 | 0.165 (inactive) | 3.31 (inactive) | 0.471 (inactive) | -0.0042 (inactive) | -0.719 | -0.018 | 1.62 | -1.69 | -0.749
O=C1OCC=C[C@H]2OC34C=CCN(CCN5CCOCC5)C(=O)[C@H]3N(CCCO)C(=O)[C@@H]4[C@@H]12 (stereo not given in full) | 0.314 | 0.323 | 0.574 | 0.38 | 0.216 | -0.344 | -0.798 | 0.606 | 0.114 | -0.206 (inactive) | -0.418 | -2.3 (inactive) | -0.0222 (inactive) | 0.329 (inactive) | 1.5 (inactive) | 0.212 | -0.128 | 0.267 | 0.156 | 1
O=C(O)[C@@]1(CCS(=O)(=O)c2ccccc2)COC(c2ccc(OCCCO)cc2)=N1 | -0.777 | -0.0191 | -0.283 | -1.2 | 0.0153 | -0.23 | -0.487 | -1.34 | -0.0996 | 0.299 (inactive) | -0.142 | 0.122 (inactive) | 1.98 (inactive) | -0.389 (inactive) | -0.298 (inactive) | -0.439 | -0.108 | -0.792 | 0.333 | -1.03
O=C1C2C=CC(C(O)C3CCCCC3)N(Nc3ccc([N+](=O)[O-])cc3)C2C(=O)N1c1ccccc1 (stereo not given) | 3.32 | 1.21 | 0.539 | 0.959 | -0.647 | -1.58 | -1.72 | -0.153 | 0.823 | 0.618 (inactive) | -0.457 | -0.415 (inactive) | -0.998 (inactive) | 0.537 (inactive) | 1.13 (inactive) | 0.48 | -0.213 | -0.465 | -0.199 | -1.09
COCCn1c(C(=O)N2CCCC2)cc2c1C[C@H]1CN(C(=O)c3ccccc3)[C@@](Cc3ccc(F)cc3)(C(=O)OC)[C@@H]21 | 0.346 | 1.27 | 1.61 | 1.02 | 0.35 | -0.703 | -0.328 | 0.108 | 0.845 | 3.4 (inactive) | 0.45 | -1.37 (inactive) | -0.727 (inactive) | -0.568 (inactive) | -0.442 (inactive) | 1.8 | -0.0931 | 1.42 | 2.2 | -0.554
